WRN helicase inh: inhibitors of human WRN helicase; Q14191; WRN helicase unwinding, fluorescent forked duplex, kinetic; Potency, µM (highest dose often 114 µM), inactives show at the highest dose activity change, negative = inhibition, actives largely listed as inhibitors; 360,000 tested, 0.46% active; AID 651768; note: % is set by controls: 0 for no effect and ±100 for the full control effect; nearly all actives have a fitted effect of over 55% in size
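Fluorescence dequenching readout, ex 525 nm/em 598 nm, kinetic mode: forked duplex DNA (100 nM final) with adjacent fluorophore and quencher unwound by WRN (20 nM final) with 2 mM ATP. Compound preincubation 15 min, room temperature.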
POLB inh: DNA polymerase beta (human) inhibition. AID 485314. 340,000 tested, 1.3% active. Potency, µM (series often up to 114 µM), for inactives: at the top dose activity change, negative = inhibition, most hits filed as inhibitors. Pol beta primer extension/strand displacement, fluorescence kinetic; note: % is set by controls: 0 for no effect and ±100 for the full control effect
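Human Pol beta at 10 nM; strand-displacement substrate 50 nM final. Compound exposure 15 min at room temperature before start, reaction 10 min at room temperature.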
FEN1 inh: human FEN1 inhibition. Recombinant FEN1 flap cleavage, fluorescence, 15 min. Potency, µM (doses to about 114 µM), for inactives: top-dose activity change, negative = inhibition, hits mostly inhibitors. 390,000 tested, 0.35% active; note: % is set by controls: 0 for no effect and ±100 for the full control effect; nearly all actives have a fitted effect of over 65% in size
Target sequence (P39748 whole entry, looked up): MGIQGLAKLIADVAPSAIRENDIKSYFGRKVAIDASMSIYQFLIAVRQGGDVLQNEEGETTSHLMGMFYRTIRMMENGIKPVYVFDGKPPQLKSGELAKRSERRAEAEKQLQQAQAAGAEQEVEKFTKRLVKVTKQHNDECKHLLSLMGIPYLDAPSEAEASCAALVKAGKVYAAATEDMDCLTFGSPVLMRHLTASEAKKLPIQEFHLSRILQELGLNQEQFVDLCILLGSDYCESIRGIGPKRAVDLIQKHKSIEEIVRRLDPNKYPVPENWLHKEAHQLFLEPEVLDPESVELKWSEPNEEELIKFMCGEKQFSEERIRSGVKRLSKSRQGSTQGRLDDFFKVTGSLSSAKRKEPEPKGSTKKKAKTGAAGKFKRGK
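Recombinant FEN1 (10 nM) was preincubated with pin-transferred compounds for 15 min at room temperature, then flap DNA substrate (50 nM final) was added. Plates were read at 0 and 15 min, and normalized concentration–response data were fitted to a four-parameter Hill equation.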
POLI inh: blocks human DNA polymerase iota activity. Q9UNA4. Pol iota fluorescent replication assay, 10 min. Potency, µM (doses to about 115 µM), for inactives: at the top dose activity, negative = inhibition, hits mostly inhibitors. 390,000 tested, 1% active. AID 588590
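Pol iota at 10 nM preincubated 15 min with compounds at room temperature; reaction started with fluorescent substrate, 50 nM final. Fluorescence read kinetically at 0 and 10 min; buffer-only wells as negative control.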
Pol kappa inh: blocks human DNA polymerase kappa activity. Q9UBT6. purified Pol kappa, fluorescent DNA synthesis assay, 10 min. Potency, µM (top dose mostly 107 µM), inactives show at the highest dose activity, negative = inhibition, hits mostly inhibitors. 400,000 tested, 0.53% active. AID 588579; note: % is set by controls: 0 for no effect and ±100 for the full control effect
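Fluorescent qHTS in 1536-well format: enzyme (10 nM) and compound sat 15 min at room temperature before 50 nM substrate (final) was added. Signal taken at 0 and 10 min; no-enzyme buffer wells were negative controls.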
Pol eta inh: inhibitors of human DNA polymerase eta; 390,000 tested, 1.2% active; Potency, µM (doses to about 114 µM), inactives show top-dose activity change, negative = inhibition, usual class: inhibitors; AID 588591; Q9Y253; recombinant Pol eta, fluorescent DNA replication assay; note: % is set by controls: 0 for no effect and ±100 for the full control effect
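Pol eta at 10 nM preincubated with compounds 15 min at room temperature; reaction started with fluorescent substrate (50 nM final) and read kinetically at 0 and 10 min.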
PGK validate: TbPGK inhibition, hit validation. TbPGK coupled GAPDH assay, Kinase-Glo luminescence. AID 686980. Potency, µM (doses to about 57.5 µM), without a hit: top-dose activity change, negative = inhibition, hits mostly inhibitors. shares compounds with Pol kappa inh. 500 tested, 79% active; note: % is set by controls: 0 for no effect and ±100 for the full control effect; nearly all actives have a fitted effect of over 65% in size
POLI cherry-pick: Confirm cherry-picked inhibitors of human polymerase iota | shares compounds with Pol kappa inh | Pol iota primer extension, TAMRA/BHQ fluorescence | Potency, µM, usual class: inhibitors | 1,500 tested, 77% active | AID 720496
* hit, by the source's call; ? = inconclusive; nt = no result shown; [ ] = remark or other dose. In the library only some 2.4% were active in any assay of this set; here they are far more common. Calls come from the whole dose curve; as a rule, active = well fitted curve in the direction sought with a large enough effect; inconclusive = small, poorly fitted or top-dose-only effect, or another doubt; inactive = no such curve, though single readings can be large; an effect the other way counts as inactive or inconclusive. Potency is the fitted concentration of half-maximal effect.

SMILES	WRN helicase inh	POLB inh	FEN1 inh	POLI inh	Pol kappa inh	Pol eta inh	PGK validate	others
O=C(c1ccccc1)c1cc2ccc(O)cc2oc1=O	-1%	22%	-14%	-5%	-5%	8%	15µM*
O=C(O)c1ccc(N/N=C/c2ccc(-c3cc(Cl)ccc3Cl)o2)cc1	-31%	?	79µM*	?	-13%	79µM*	nt	POLI cherry-pick=?
Cc1ccnc(N2C(=O)c3ccccc3C2O)c1 (centres undefined)	-3%	43%	1%	-20%	-1%	0%	10µM*
COc1ccc2[nH]cc(CCNc3ccnc(-c4cccnc4)n3)c2c1	nt	nt	nt	nt	0%[60.1 µM]	nt	nt
CCOc1ccc(-c2nc(SCC(=O)Nc3cc(F)ccc3F)n3[nH]c(=O)cc3n2)cc1	nt	4.5µM*	-21%	0%	15%	-6%	5.8µM*
CC(=O)c1nn(-c2ccc(OC(F)(F)F)cc2)nc1Nc1ccc(C)cc1	nt	4%	16%	19%	-20%	-7%	nt
Cc1cc(C)c(NC(=O)Cn2nnc(S(=O)(=O)c3ccc(C)c(C)c3)c2N)c(C)c1	nt	10µM*	?	79µM*	?	-29%	nt	POLI cherry-pick=?
COc1cc(OC)c(-c2nn3c(-c4n[nH]c5c4CCC5)nnc3s2)cc1OC	nt	nt	-7%	-16%	-9%	nt	nt
CCOC(=O)c1sc2ncn(CC(=O)Nc3ccc(C)cc3Br)c(=O)c2c1C	nt	22%	-13%	24%	-14%	-8%	nt
COc1ccc(/C=N/Nc2snc(SC)c2C#N)cc1OC	-12%	?	-5%	?	-22%	-5%	nt
Cc1cccn2c(=O)cc(COc3cccc(NC(=O)Nc4cccc(Cl)c4)c3)nc12	nt	-23%	11%	-10%	-1%[60.1 µM]	-15%	nt
O=C(/C=C/c1ccco1)N1CCc2ccccc21	-2%	?	2%	-27%	0%	-7%	16µM*
O=C(N/N=C/c1c[nH]c2ccc(Br)cc12)c1ccncc1	?	?	-7%	56µM*	-24%	?	nt	POLI cherry-pick=67*
Nc1ccc(N2CCCCC2)c2nonc12	?	9%	?	?	-6%	35µM*	nt	POLI cherry-pick=?
O=C1Nc2cc3c(cc2C1=O)sc1ccccc13	45µM*	40µM*	?	32µM*	?	45µM*	nt	POLI cherry-pick=?
O=C(N/N=C/c1cccc([N+](=O)[O-])c1)c1cc2c(ccc3ccccc32)o1	-9%	20%	-12%	?	0%	?	nt	POLI cherry-pick=47*
O=C(c1ccccc1O)N1CCOCC1	-4%	67%	3%	20%	-2%	-9%	nt
COc1ccc(C2SCC(=O)N2c2ccccc2)cc1 (centres undefined)	-1%	2%	-13%	-4%	5%	4%	nt
O=C1c2ccc(-c3ccc(F)cc3OCc3ccccc3)cc2S(=O)(=O)c2cccc(C(=O)N3CCN(c4ncc(Br)cn4)CC3)c21	4%	nt	9%	-18%	-7%	7%	nt
O=C(O)C1OC(Oc2c(-c3ccc(O)c(O)c3)oc3cc(O)cc(O)c3c2=O)C(O)C(O)C1O (centres undefined)	?	8.9µM*	11µM*	22µM*	14µM*	6.3µM*	10µM*

High-throughput results (PubChem)
